The whole screen tested about 1,400 compounds, of which fewer than 10 were called active. About 8% were inconclusive and are not listed. Calls follow the shape of the dose curve; as a rule, active = well fitted curve in the direction sought with a large enough effect; inconclusive = small, poorly fitted or top-dose-only effect, or another doubt; inactive = no such curve, though single readings can be large or run the other way. A selection follows. Entries that show only a call come without a potency.
Potency is read from the fitted curve at half-maximal effect.

In the experiment the target is Transient receptor potential cation channel subfamily V member 1 (Homo sapiens) (UniProt Q8NER1). The experiment can be described thus: qHTS Assay for Compounds that Act as Potentiators of the Vanilloid Receptor 1: Hit Validation. The note with it: TRPV1-expressing cells, Fluo-8 calcium influx, capsaicin EC20; series mostly up to 42.1 µM. The text has this: The transient receptor potential ion channel, family V, number 1, (TRPV1) is one of the most important molecular transducers of painful stimuli and a potential target for analgesic drug development. Although recent clinical trials with orthosteric antagonists have not produced a successful drug because of a hyperthermia side effect and their tendency to block thermal noxious pain, this ion channel is undeniably well placed in the pain pathway, and the idea of blocking pain signals before they enter the CNS is an excellent concept and of proven efficacy when TRPV1 agonists are used. We propose a new approach involving allosteric modulation to impose an activity-dependent constraint within the context of inflammation and tissue damage that would alter the responsiveness of the channel in a way that an orthosteric vanilloid antagonist cannot achieve. We believe that the allosteric modulator approach has not been explored for this target. The main goal of this proposal is to identify additional, new, potent allosteric modulators of TRPV1 that can be used to investigate TRPV1 function. Our recent report provides evidence of proof of concept, but the compounds are just at the edge of utility in terms of potency. […] The question of whether they can be used as analgesic agents is complex, but if suitable compounds are identified then testing for analgesic properties will be conducted. Compounds identified as agonists were re-tested in the primary screen for hit validation. NIH Chemical Genomics Center [NCGC] NIH Molecular Libraries Probe Centers Network [MLPCN] MLPCN Grant: MH089480 Assay Submitter (PI): Michael Iadarola, National Institute of Dental and Cranofacial Research
Transient receptor potential cation channel subfamily V member 1 (Homo sapiens), sequence (Q8NER1 whole entry, looked up): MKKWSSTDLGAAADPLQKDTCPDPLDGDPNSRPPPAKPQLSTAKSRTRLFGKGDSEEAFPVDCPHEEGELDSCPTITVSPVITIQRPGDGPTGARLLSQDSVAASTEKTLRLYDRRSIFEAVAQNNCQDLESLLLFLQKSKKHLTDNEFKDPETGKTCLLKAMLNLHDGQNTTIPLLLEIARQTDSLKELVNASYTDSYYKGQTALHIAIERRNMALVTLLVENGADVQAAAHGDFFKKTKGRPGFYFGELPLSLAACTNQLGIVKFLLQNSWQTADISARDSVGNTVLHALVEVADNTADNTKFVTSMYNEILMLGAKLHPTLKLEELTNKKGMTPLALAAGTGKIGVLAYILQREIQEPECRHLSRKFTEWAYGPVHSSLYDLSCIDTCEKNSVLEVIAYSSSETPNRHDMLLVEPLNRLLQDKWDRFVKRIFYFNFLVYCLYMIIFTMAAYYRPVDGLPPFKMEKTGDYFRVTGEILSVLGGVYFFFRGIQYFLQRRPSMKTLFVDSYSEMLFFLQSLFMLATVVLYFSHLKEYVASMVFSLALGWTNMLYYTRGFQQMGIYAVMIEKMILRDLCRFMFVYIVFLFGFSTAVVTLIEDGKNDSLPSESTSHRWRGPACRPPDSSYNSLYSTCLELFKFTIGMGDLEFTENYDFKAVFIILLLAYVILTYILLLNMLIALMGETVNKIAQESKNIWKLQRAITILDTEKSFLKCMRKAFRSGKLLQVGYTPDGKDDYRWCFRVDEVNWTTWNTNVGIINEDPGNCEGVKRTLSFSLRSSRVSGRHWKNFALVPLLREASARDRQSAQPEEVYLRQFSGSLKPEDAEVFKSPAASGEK
Upon TRPV1 activation in TRPV1 cells, the channel opens and extracellular cations flow through the channel into the cytosol. A calcium binding dye (Fluo-8) becomes fluorescent when bound to calcium. This dye is pre-loaded into cells and is used as a marker for calcium influx. The amount of accumulated calcium is precisely quantified using the FDSS kinetic reader and the calcium dye. For the HTS assay, freshly prepared cells are plated at a density of 2000/well in 3 ul medium in 1536-well plates and cultured overnight at 35.5C. Cells will be loaded with 1 ul of the homogeneous calcium dye (ABD Bioquest) at room temperature for 40 to 90 minutes. Plates will be loaded into the FDSS kinetic reader and a 1 sec / cycle for 10 second baseline signal will be measured. Compound library will then be added with a pintool at 23 nl and measured kinetically for 3 minutes. This portion of the read is considered the agonist portion of the screen. Following the 3 minutes of incubation, an on board pipettor will deliver 1 ul of capsaicin for a final concentration equal to the EC20. Signal will be measured kinetically for an additional 2 minutes. This portion of the read is considered the allosteric enhancer portion of the screen. The FDSS reader has a standard filter set capable of measuring calcium bound Fluo-8 (ex=480 and em=520 nm).
Take `CCCCOc1ccc(C(=O)Nc2cccc(-n3cnnn3)c2)cc1OC`: the Potency result is “inactive”.
As for `N#C/C(=N\Nc1ccc([N+](=O)[O-])cc1)C(=N)N1CCOCC1`, the Potency result is “inactive”.
For the molecule `COc1cccc(CNC(=S)Nc2cccc(Cl)c2C)c1`, the Potency entry was “inactive”.
In the case of `COc1ccc(C(=O)N(C)C2CCCN(Cc3ccccc3F)C2)cc1OC` (configuration not stated), the Potency result was “inactive”.
To `COc1cc(/C=N/NC(=S)Nc2cccnc2)cc(OC)c1OC` belongs “inactive”.
As to `CC(=O)c1c[nH]c(C(=O)NCc2ccccc2Cl)c1`, the Potency result is “inactive”.
`COC(=O)[C@H](C)NC(=O)c1cc2c(cn1)[nH]c1ccccc12`: the Potency entry was “inactive”.
To `O=C(CSc1nc(C2CC2)nc2ccccc12)N1CCCCC1` belongs “inactive”; to `COc1ccc(CNC(=S)Nc2cccc(F)c2)cc1`, “inactive”; to `Cc1nc(C(F)(F)F)ccc1C(=O)Nc1ccc(C(F)(F)F)cn1`, “inactive”.
To `Cc1ccc(NC(=O)CSc2nnc(-c3ccccn3)n2C)cc1` belongs “inactive”; to `O=C(CSc1nc2ccccc2[nH]1)c1ccccc1F`, “inactive”; to `COc1cc2[nH]c(C(=O)Nc3ccc(F)cc3)cc2c(OC)c1OC`, “inactive”.
To `Cc1[nH]c2ccccc2c1CCN(Cc1cccnc1)C(=S)Nc1ccc(F)cc1` belongs “inactive”; to `CS(=O)(=O)Nc1nc2ccccc2[nH]1`, “inactive”; to `CCc1ccc(NC(=O)C2CCCN(S(=O)(=O)c3c(C)[nH]c(=O)[nH]c3=O)C2)cc1` (configuration not stated), “inactive”.
`Cn1nc(C(C)(C)C)cc1C(=O)NCc1ccc(N2CCCC2=O)cc1`: the Potency result is “inactive”.
To `COc1ccc2c(c1)C(c1ccc(Cl)cc1)NC(=O)C2` (configuration not stated) belongs “inactive”; to `CCS(=O)(=O)C1=NN2C(=N)/C(=C\c3ccc(OCCOc4cccc(OC)c4)c(OC)c3)C(=O)N=C2S1`, “inactive”.
For `COc1ccc(Cn2nc(-c3ccccc3)c(N3CCCCC3)cc2=O)cc1` the value was “inactive”; for `CCOC(=O)c1c(C)[nH]c(C)c1C(=O)CN1C(=O)NC(CC(C)C)C1=O` (configuration not stated), “inactive”; for `O=C(Cn1c(NCCCO)nc2ccccc21)c1ccc(Cl)cc1`, “inactive”.
To `CS(=O)(=O)N1N=C(c2cccs2)CC1c1ccc(Cl)o1` (configuration not stated) belongs “inactive”.
Take `CN(Cc1c(O)ccc2c1oc(=O)c1ccccc12)C1CCCCC1`: the Potency result is “inactive”.
With `CCN(c1ccccc1)S(=O)(=O)c1ccc2c(c1)N(C(C)=O)CCO2`, the Potency result is “inactive”.
For `CC(=O)Nc1cc(-c2ccccc2)ccc1O` the value was “inactive”.
On to `COc1ccc(-n2c(SCC(N)=O)nc3nc4c(cc3c2=O)COC(C)(C)C4)cc1`, for which the Potency entry was “inactive”.
As to `NC(=O)C1(c2ccccc2)OC1c1ccccc1` (configuration not stated), the Potency entry was “inactive”.
To `O=C(O)c1sccc1S(=O)(=O)N1CCN(c2ccc(C(F)(F)F)cn2)CC1` belongs “inactive”.
For `CCOC(=O)C(Cc1ccccc1)C(=O)Nc1cccc(C)c1` (configuration not stated) the value was “inactive”; for `CSCCCN1CC[C@@H](N2CCN(c3ccccc3F)CC2)[C@H](O)C1`, “inactive”.
For `Cc1nc(Nc2cccc(Cl)c2)c2oc3ccccc3c2n1`, the Potency result was “inactive”.
For `CN(Cc1ccccc1Cl)C(=O)c1cc2ccccc2o1`, the Potency result is “inactive”.
For `Cc1ccc2c(c1)nnn2C1CCN(C(=O)NCc2ccccc2)CC1` the value was “inactive”; for `CCN(CC)CCN(Cc1cc2cc(C)ccc2[nH]c1=O)C(=O)Nc1ccccc1OC`, “inactive”; for `Cn1c(=O)c2ccccc2n(CC(=O)Nc2ccc3c(c2)OCCO3)c1=O`, “inactive”.
With `CC1CCN(C(=O)c2cc(-c3ccc4c(c3)OCO4)on2)CC1`, the Potency entry was “inactive”.
For `COc1ccc(CCNC(=O)c2noc3c2CCCC3)cc1OC` the value was “inactive”; for `CCOCc1c(C(=O)Nc2ccc(OC)nc2)oc2ccccc12`, “inactive”.
For the molecule `CCCN1C(=O)/C(=C/c2ccncc2)SC1=S`, the Potency result is “inactive”.
Regarding `Cc1nn(C)c(C(=O)Nc2ccc(S(=O)(=O)NC34CC5CC(CC(C5)C3)C4)cc2)c1Br`, the Potency entry is “inactive”.
On to `CC(/C=C/c1ccc2c(c1)OCO2)=N\NC(=O)c1ccccc1`, for which the Potency entry is “inactive”.
On to `Cc1ccccc1C(=O)Nc1nnc(-c2ccc(C(C)(C)C)cc2)s1`, for which the Potency entry was “inactive”.
In the case of `O=C(O)c1ccc(NC(=O)c2ccccc2Br)c(NC(=O)c2ccccc2Br)c1`, the Potency entry is “inactive”.
Consider `Cn1ncc([N+](=O)[O-])c1C(=O)Nc1ccccc1`, for which the Potency entry was “inactive”.
To `CCOC(=O)[C@H]1[C@H]2COc3ccc(Cl)cc3[C@@H]2N2C(=O)c3ccc(C)cc3NC(=O)[C@@]12C` belongs “inactive”; to `COc1ccc(C(=O)N/N=C/c2ccc(OC)c(CSc3ccccn3)c2)cc1`, “inactive”; to `COc1ccc(Nc2nc(C)nc3c2oc2ccccc23)cc1`, “inactive”.
For the molecule `NC(=O)c1ccc(-n2nnnc2Oc2ccccc2C(=O)N2CCOCC2)cc1`, the Potency result is “inactive”.
For `O=[N+]([O-])c1ccc(O)c(/C=N/Nc2ccccc2[N+](=O)[O-])c1` the value was “inactive”; for `Cc1cccnc1NC(N)=S`, “inactive”; for `CC(C)Oc1ccc(NC(=O)c2ccncc2)cc1`, “inactive”.
With `Cc1cc(C)c(C#N)c(Cl)n1`, the Potency entry is “inactive”.
To `COCCNC(=O)c1cccc(OC2CCN(Cc3cccc(C(C)=O)c3)CC2)c1` belongs “inactive”; to `Cc1oc(C(C)(C)C)cc1C(=O)N1CCCC1C(=O)O` (configuration not stated), “inactive”; to `C=C(C(=O)Nc1ccccc1)c1ccc(C)cc1`, “inactive”.
For `COc1ccc(C2=NCCn3nc4ccccc4c32)cc1` the value was “inactive”.
Take `Cc1nc([N+](=O)[O-])c(C(=O)OCc2ccccc2)n1C`: the Potency result was “inactive”.
For `CC(=O)Nc1cccc(NC(C)=O)n1` the value was “inactive”.
As for `COc1ccc(-c2cn3cc(C)ccc3n2)cc1OC`, the Potency entry is “inactive”.
To `Cc1cc(NC(=O)C(C)C)ncc1NC(=O)c1cccc(F)c1` belongs “inactive”; to `CSCCC(NC(=O)c1ccc(Cl)cc1)C(=O)NC(C)(C)C` (configuration not stated), “inactive”; to `CCOC(=O)N1CCN(CCC(=O)Nc2cccc(Cl)c2C)CC1`, “inactive”.
Turning to `COCCN(CCOC)S(=O)(=O)c1ccc(C(=O)Nc2nnc(C3CC3)o2)cc1`, the Potency entry is “inactive”.
Turning to `CCOC(=O)C(C(=O)OCC)c1cc(Br)c2noc3c2c1C(=O)c1ccccc1-3`, the Potency was 3.6 µM (active).
As for `CC(=O)CC(C)(C)S(=O)(=O)c1ccc(NC(C)=O)cc1`, the Potency entry was “inactive”.
On to `Cc1cccc(NCc2cc(Cl)cc(Cl)c2O)n1`, for which the Potency entry was “inactive”.
`CCc1ccc(NC(=O)c2ccc(S(=O)(=O)NCc3cccnc3)cc2)cc1`: the Potency entry is “inactive”.
Take `CC1CC(C)CN(C(=O)c2cc(S(=O)(=O)N3CCCCC3)ccc2Cl)C1` (configuration not stated): the Potency result is “inactive”.
To `O=C(Cc1nc2ccccc2[nH]1)c1ccc(Cl)cc1` belongs “inactive”; to `CC(C)NC(=O)C1CC=CCC1C(=O)O` (configuration not stated), “inactive”; to `COc1ccc(C(=O)Nc2nc3ccccc3s2)cc1`, “inactive”.
Take `COCCNC(=O)CCc1c(C)nc2c(c(C)nn2-c2ccc(C)cc2)c1C`: the Potency result was “inactive”.
On to `CC(Oc1cccc(Cl)c1)C(=O)Nc1nc(-c2ccccn2)cs1` (configuration not stated), for which the Potency result was “inactive”.
Turning to `Cc1cc(C)c(C(=O)N2CCCC(Nc3ccc(C)c(C)c3)C2)o1` (configuration not stated), the Potency result is “inactive”.
As to `Cc1[nH]c2ccccc2c1-c1nc2ccccc2[nH]1`, the Potency result is “inactive”.
On to `CSc1ncccc1C(=O)OCc1ccc(Br)cc1`, for which the Potency result is “inactive”.
As to `COc1ccc(-c2nn(-c3ccccc3)cc2C(=O)NC(=S)Nc2cc(Cl)ccc2Cl)cc1`, the Potency entry is “inactive”.
For `CCOCCCn1c(=S)[nH]c2cc(C(=O)N3CCC(C(N)=O)(N4CCCCC4)CC3)ccc2c1=O` the value was “inactive”; for `CCOc1c(Nc2ccc(C(C)C)cc2)c(=O)c1=O`, “inactive”; for `O=C(Cc1cccs1)Nc1cccc(-c2nnc(-c3ccco3)o2)c1`, “inactive”.
Consider `O=C(NCc1ccncc1)c1ccc(Oc2ccccc2)cc1`, for which the Potency result is “inactive”.
Turning to `CC(C)C[C@H](NC(=O)c1[nH]cnc1C(=O)N[C@@H](Cc1ccccc1)C(=O)OC(C)(C)C)C(=O)OC(C)(C)C`, the Potency entry was “inactive”.
To `CC(C)(C)C(=O)CSc1ncnc2c1cnn2Cc1ccccc1` belongs “inactive”.
For `CCC(CO)NCc1ccc(OCC(O)c2ccccc2)c(OC)c1` (configuration not stated) the value was “inactive”.
To `COc1c(O)ccc(/C=N\NC(=O)c2ccc3c(c2)OCO3)c1[N+](=O)[O-]` belongs “inactive”; to `O=C(CCCCn1c(=O)c2ccccc2n(CC(=O)NC2CCCC2)c1=O)NCc1ccco1`, “inactive”; to `CC(=O)c1cccc(NC(=O)/C(=C\c2cccnc2)NC(=O)c2ccc(C)cc2)c1`, “inactive”.
In the case of `C=C(C)c1cccc(C(C)(C)NC(=O)Nc2cccnc2)c1`, the Potency result was “inactive”.
Regarding `COCCn1cnnc1SCC(=O)Nc1cc(OC)c([N+](=O)[O-])cc1C`, the Potency entry is “inactive”.
For `Cc1ccc(NC(=O)CN(C)C(C)C(=O)Nc2ccc(S(=O)(=O)N3CCCC3)cc2)cc1` (configuration not stated) the value was “inactive”.
Consider `O=C(NCc1cccnc1)c1ccc(-c2ccc(Cl)cc2)o1`, for which the Potency result was “inactive”.
On to `CC(C)=NOCC(=O)Nn1c(COc2ccccc2)nc2ccccc2c1=O`, for which the Potency entry was “inactive”.
For `O=C(Nc1ccc(F)cc1)c1ccc2ncsc2c1`, the Potency result was “inactive”.
To `CC(=O)Oc1ccc(/C=C/c2nc3ccccc3c(=O)o2)cc1` belongs “inactive”; to `CCOc1ccc(OCCC(=O)N(CC(=O)Nc2ccccc2C(F)(F)F)Cc2ccco2)cc1`, “inactive”; to `CN(C)/C=C/C(=O)c1nnn(C2CCCCC2)c1NC1CCCCC1`, “inactive”.

(Values after PubChem BioAssay AID623959 (National Center for Advancing Translational Sciences (NCATS), 2012).)
